The full list was thinned out, with hits kept by preference.
ST2 inh: inhibitors of human ST2 (IL1RL1) binding to IL-33 | AlphaLISA ST2-Fc/biotin-IL-33 interaction, 1 h | inhibition, % for hits at 17 µM | hit rate 2.3% among 78,000; in the data active = inhibition above about 30%
Target sequence (Q01638 whole entry, looked up): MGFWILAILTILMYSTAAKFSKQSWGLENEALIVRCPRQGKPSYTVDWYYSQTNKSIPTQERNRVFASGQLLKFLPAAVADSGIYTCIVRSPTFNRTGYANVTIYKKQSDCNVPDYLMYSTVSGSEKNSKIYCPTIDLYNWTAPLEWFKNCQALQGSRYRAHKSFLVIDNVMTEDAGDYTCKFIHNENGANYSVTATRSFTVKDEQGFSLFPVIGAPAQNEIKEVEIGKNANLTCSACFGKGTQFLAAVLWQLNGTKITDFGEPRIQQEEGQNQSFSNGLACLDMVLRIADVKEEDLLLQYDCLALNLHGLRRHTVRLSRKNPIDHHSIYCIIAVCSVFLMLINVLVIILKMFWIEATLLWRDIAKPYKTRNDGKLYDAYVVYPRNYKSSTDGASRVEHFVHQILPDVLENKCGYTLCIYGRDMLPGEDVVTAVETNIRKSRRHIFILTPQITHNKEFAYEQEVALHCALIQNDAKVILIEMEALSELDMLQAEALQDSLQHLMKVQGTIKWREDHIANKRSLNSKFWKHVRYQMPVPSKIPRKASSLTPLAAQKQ
* = called active by the depositor; i = inactive.

SMILES	ST2 inh
COc1cccc(NC(=O)CSc2nnc3ccccn23)c1	i
O=C(O)c1cccc(NC(=O)c2cccc(S(=O)(=O)Nc3ccc(Cl)cc3)c2)c1	i
NC(=O)c1ccc(NC(=O)C2CCN(C(=O)Cc3ccccc3)CC2)cc1	i
COc1cccc(OC)c1-c1cnnc(NCc2ccccc2-n2cncn2)n1	i
COc1cccc(-c2nnc(NC(=O)c3ccc(S(=O)(=O)N4CCCC(C)C4)cc3)o2)c1 (stereo not given)	i
Cc1c(C(=O)NCCC(C)C)oc2ccc(S(=O)(=O)N3CC(C)CC(C)C3)cc12 (stereo not given)	i
CCCCc1cc(C[C@H]2CNCC[C@H]2CC(=O)N2CCc3cc(OC)c(OC)cc3C2)no1	i
Cc1ccccc1NC(=O)C(=O)NCc1ccncc1	i
O=C(c1cccc(S(=O)(=O)N2CCN(c3ccccc3)CC2)c1)N1CCCc2ccccc21	i
O=S1(=O)CC2N=C(Nc3ccc(F)cc3F)SC2C1 (stereo not given)	i
COc1ccc(N2CCN(C(=O)CCS(=O)(=O)c3ccc(Br)s3)CC2)cc1	i
Cc1ccc2c(c1)N(C(C)C(=O)N1CCOCC1)C(=O)CO2 (stereo not given)	i
O=C1OC(c2ccccc2Cl)=N/C1=C\C=C\c1ccccc1	34%*
COc1ccccc1-n1c(SCC(=O)NCc2ccco2)nc2c(c1=O)SCC2	i
COc1cccc(/C=c2\sc3nnc(-c4ccc(C)cc4)n3c2=O)c1	i
CC(C)N(Cc1cnn(C)c1)C(=O)CCSc1ccc2c(c1)OCCO2	i
Cn1c(=O)c2c(nc(N3CCCCC3)n2CCSc2ncccn2)n(C)c1=O	i
O=C(NCCc1cccc(Cl)c1)c1cccc(Cl)c1	i
Cc1c(C(c2ccccc2)c2c(C)n(C)n(-c3ccccc3)c2=O)c(=O)n(-c2ccccc2)n1C	i
COCCN(Cc1ccc(C)cc1)Cc1cnc2nccn2c1	i
CC(=O)N1/C(=C/c2ccncc2)C(=O)c2ccccc21	39%*
CCCCCSc1nc2n(n1)C(c1ccc([N+](=O)[O-])cc1)C1=C(CCCC1=O)N2 (stereo not given)	i
COc1ccc(C(=O)N2CC[C@@H](CC(=O)O)[C@@H](CCN3CCCN(C(C)=O)CC3)C2)cc1	39%*
COc1ccc(NC(=O)C2CCN(C(=O)c3ccc(OC)c(OC)c3)CC2)cc1OC	i
COc1ccc(OC)c(CNc2nc(-c3nnc(-c4cccc(C)c4)o3)nc3ccccc23)c1	i
SMILES	ST2 inh
COc1cc2c(cc1OC)C(C(=O)NCCN(C)C)C(c1ccccc1F)N(C)C2=O (stereo not given)	32%*
COc1ccccc1N1CCN(c2ccc([N+](=O)[O-])c3cccnc23)CC1	31%*
O=C1OC(c2ccc([N+](=O)[O-])cc2)=N/C1=C\c1ccccc1	i
O=C(O)CCCN1C(=O)c2ccc(F)cc2C1=O	i
O=C1C(N2CCOCC2)=CC(=NS(=O)(=O)c2ccc(Cl)cc2)c2ccccc21	71%*
CCN(CC)C(=NS(=O)(=O)c1cc(C)ccc1C)c1ccccc1	i
O=C(c1ccc(F)cc1)N(Cc1ccccc1)Cc1ccccc1	i
CCc1ccccc1Nc1nnc(Cc2ccc(Cl)cc2)c(=O)[nH]1	i
COc1ccc(-c2c3c(=O)n(C)c(=O)n(C)c3cn2-c2ccccc2C)cc1	i
O=C1OC(C(=O)Nc2ccc(Cl)cc2)Cc2ccccc21 (stereo not given)	i
CCOc1ccc(NC(=O)Nc2nnc(-c3ccc([N+](=O)[O-])cc3)s2)cc1	i
COc1cc2c(cc1OC)C(C(=O)Nc1ccc(F)c(Cl)c1)C(c1cccs1)N(C)C2=O (stereo not given)	i
O=C(Oc1cc(O)c2c(c1)O[C@@H](c1ccc(O)c(O)c1)[C@H](O)C2)c1cc(O)c(O)c(O)c1	i
O=C(c1cn[nH]c1)N1CCOC(CC(c2ccccc2)c2ccccc2)C1 (stereo not given)	i
COC(=O)C1=C(NC(=O)c2ccc(C(C)(C)C)cc2)CCS1	53%*
COc1ccc(C2C(C(=O)Nc3ccc(C)cc3C)=C(C)Nc3nnnn32)c(OC)c1OC (stereo not given)	i
O=C1c2ccccc2-c2n[nH]c3cccc1c23	i
N#C/C(=C\c1cccc(F)c1)c1nc(-c2cc3ccccc3oc2=O)cs1	i
O=C1C2C3CCC(C3)C2C(=O)N1c1cc(C(F)(F)F)ccc1Cl (stereo not given)	i
Cc1noc(C)c1-c1ccc(Cl)c(Cl)c1	49%*
O=[N+]([O-])c1cc(C(F)(F)F)ccc1N1CCN(CCOc2nonc2-c2ccccc2)CC1	45%*
O=C(Nc1ccc(N2CCCC2)cc1)C(Cl)(Cl)Cl	38%*
CCOc1ccc(S(=O)(=O)NCCO)cc1	i
Cc1ccc(NS(=O)(=O)c2cccc3c(S(=O)(=O)Nc4ccc(C)cc4)cccc23)cc1	i
COC(=N)CN1C(=O)c2ccccc2S1(=O)=O	i
SMILES	ST2 inh
O=C1C[C@H]2CC[C@@H](CN1)N2C(=O)Cc1c[nH]c2ccccc12	i
COc1ccc(NCCNC(=O)c2ccc(Cl)cc2)c([N+](=O)[O-])c1	32%*
O=C1c2ccccc2C(=O)c2c1cccc2S(=O)(=O)Nc1ccc(Cl)cc1	52%*
Cc1ccc(C(=O)N2CCN=C2SCc2cccc(C)c2)cc1	i
COc1ccc(C2C(C(=O)Nc3cnc4ccccc4c3)CC(=O)N2c2ccc(OC)cc2)cc1 (stereo not given)	i
CN(CC(=O)Nc1ccc(C(=O)O)cc1)S(=O)(=O)c1ccccc1	i
C=CCN1C(=O)/C(=c2/sc3nc4ccccc4n3c2=O)c2ccccc21	31%*
CCCCOc1ccc(C2C(C#N)=C(N)Oc3n[nH]c(C)c32)cc1 (stereo not given)	i
Cc1ccc(OCC(=O)Nc2cc(-c3nc4ncccc4o3)ccc2Cl)cc1C	30%*
Cc1ccc(OCC(=O)Nc2ccc(N3CCCC3)cc2)cc1C	59%*
COc1ccc(S(=O)(=O)N=C2C(C)=CC(=O)C=C2C)cc1	i
COc1ccc(NS(=O)(=O)c2ccc(NC(C)=O)cc2)cc1Cl	i
Cc1nn(S(=O)(=O)c2ccccc2)c(C)c1Sc1ccc([N+](=O)[O-])cc1	i
CN1CCN(Cc2ccc(OCc3ccccc3)cc2)CC1	i
CCN(CC)C(=O)Cc1cn(C)c2ccccc12	i
COc1ccc(OC)c(S(=O)(=O)Nc2cccc(C(=O)O)c2)c1	i
O=C(NCC1CCCO1)c1cc(=O)[nH]c2ccc(S(=O)(=O)N3CCCCCC3)cc12 (stereo not given)	i
COc1ccc(N2CCN(C(=O)c3cn(C)c(=O)c4cc(OC)c(OC)cc34)CC2)cc1	46%*
COc1cccc(C2C3=C(CC(C)(C)CC3=O)Nc3ccccc3N2C(=O)C(F)(F)F)c1 (stereo not given)	i
Clc1nc(N2CCCCC2)nc(N2CCOCC2)n1	i
Cc1ccc(S(=O)(=O)N2CN3CN(C2)CN(S(=O)(=O)c2ccc(C)cc2)C3)cc1	46%*
CCC(C)OC(=O)C1=C(C)NC2=C(C(=O)C(C(=O)OC)C(C)C2)C1c1ccc(OC)cc1OC (stereo not given)	i
COc1cc([N+](=O)[O-])ccc1-c1ccc(/C=C2\C(=O)N(c3cccc(Cl)c3)N=C2C)o1	i
O=c1c(NS(=O)(=O)c2cccc(F)c2)ccc2n1C[C@H]1C[C@@H]2CN(S(=O)(=O)c2cccs2)C1	44%*
Cn1c(=O)cc(SCC(=O)N2CCN(c3ccccn3)CC2)c2ccc(Cl)cc21	i
SMILES	ST2 inh
CCC(=O)Nc1ccc(Br)cc1C(=O)O	i
C=CCn1c(=O)c(-c2ccc3ccccc3n2)cc2ccccc21	i
Cc1cc(NC(=O)COc2ccc3ccccc3c2)nc2c1c(=O)oc1ccccc12	i
COc1ccc(OCc2nc3ccccc3[nH]2)cc1	i
O=[N+]([O-])c1cc(Br)cc(C=Nc2ccc(Br)cc2)c1O	i
COc1ccc(C(=O)Nc2ccc(N3CCCC3)cc2)cc1	59%*
COc1ccccc1N1CCN([C@H]2[C@@H]3OC[C@@H](O3)[C@@H](NCc3ccc(OC(F)(F)F)cc3)[C@@H]2O)CC1	i
COCCCNC(=O)CCS(=O)(=O)c1cc(Br)cc2c1N(C(C)=O)CC2	i
